Hit rate of the full screen: of about 69,000 compounds, about 8,600 (12%) showed an effect of 50% or more. Only a selection was taken, and strong results are over-represented in it overall.
Test system: Plasmodium berghei
Test: Screen against P. berghei liver stage (PbLuc), transformed with Luciferase, at 10uM
Type: functional, HepG2
Conditions: tested at 10 uM

SMILES	INHIBITION [%]
Cc1noc2ncc(C(=O)NCC3CCCOC3)cc12 (centres undefined)	-6.45
CC(CNC(=O)c1ccncc1F)Oc1ccc(F)cc1 (centres undefined)	28.2
CC(C)N(C)S(=O)(=O)NCc1cccnc1N(C)C	55
Cc1cc(S(C)(=O)=O)c(C)c(S(=O)(=O)N2CCN(C)CC2)c1	31.9
O=C(NCc1cn2c(n1)CN(Cc1cccnc1)CC2)C1CCC1	26.3
CN1CCN(CC(C)(C)C)CC1CCO (centres undefined)	-1.26
O=C(Nc1c(N2CCCC2)cccc1N1CCCC1)c1cnccn1	48
CC(C(=O)N1CCC(Cc2ccc(F)cc2)CC1)n1ccnc1 (centres undefined)	32.8
Cc1nn(-c2ccccc2)nc1C(=O)N1CCCC(n2cccn2)C1 (centres undefined)	17.4
Cc1ncc(-c2ccncc2)c(C2CCN(C(=O)c3ccco3)CC2)n1	-21
c1cncc(C2COC3(CCN(CC4CCOCC4)CC3)C2)c1 (centres undefined)	23.3
OCc1c(Cl)ncn1-c1ccc(F)cc1	52.8
c1ccc(-c2nnc(CNC3CCCN(c4cccnn4)C3)o2)cc1 (centres undefined)	-43.25
O[C@@H]1CN(Cc2ccncc2)C[C@H]1Oc1ccccc1	39.7
COc1ccc(-c2nnc(SC(C)C(=O)NC3CC3)[nH]2)c(OC)c1 (centres undefined)	37.1
CN1CCN(Cc2c(-c3ccco3)[nH]c3ncccc23)CC1	-0.371
CCc1cc(N2CCN3CCCCC3C2)n2nccc2n1 (centres undefined)	30.9
Cn1c(=O)oc2ccc(NC(=O)N3CCOCC3)cc21	53.9
O=C(O)C1(n2ccc(-c3ccco3)n2)CCN(Cc2ccsc2)CC1	-14.3
CCC(CC)C(=O)N1CCN(Cc2cc(=O)c3ccccc3[nH]2)CC1	33.4
CCCN1CCC(NC(=O)c2csc(C)c2-c2ccc(C)cc2)CC1	1.56
CN(CCc1cnn(C)c1)C(=O)Cn1c(=O)[nH]c2ccccc21	27
CC(C)N1[C@@H](C(=O)NCCN(C)C)C[C@H]2CN(c3ncccn3)C[C@H]21	37.8

SMILES	INHIBITION [%]
CCC(=O)N1CCC2(CC1)CN(C(C)=O)c1ccc(C)cc12	-47.5
Cc1noc(CN(Cc2cccc(C#N)c2)Cc2ccco2)n1	-9.82
CCN(CC)CC(=O)N1CCN(CCc2ccncc2)CC1	52.6
CCN1CCC2(COCc3c(C)nc(N(C)C)nc32)C1 (centres undefined)	2.59
O=C(NC1CCN(c2nccs2)CC1)c1cccs1	22.2
O=c1c(NCCc2ccc(O)cc2)c(NCc2ccncc2)c1=O	32.1
CC1(C)OC(=O)N(CCCC(=O)c2ccc(F)cc2)C1=O	-4.12
CC(C)NC(=O)[C@H]1C[C@@H]2[C@@H](C1)OCCN2Cc1cnn(C)c1	-4.56
O=C(Nc1cccc(OCc2cccc(F)c2)c1)C1COCCO1 (centres undefined)	-47.4
NC(=O)NC(=O)CCSc1ccccc1Cl	55.9
O=C(NCc1cccs1)[C@H]1CC[C@@H]2[C@@H](CCN2c2ncccn2)O1	-50.8
Cc1ccc(C(=O)N2C[C@@H]3CCCO[C@@H]3[C@H](N(C)Cc3ccco3)C2)o1	-7.59
O=C(c1cccc(F)c1)N(CCCO)S(=O)(=O)c1cccs1	-38.8
Cc1nc[nH]c1CN1CCCC12CCN(c1nc3ccccc3s1)CC2	76.6
CCCNC(=O)c1cc(-c2cnc(N3CCCC3)nc2)cn1C	64.9
COc1ccc(-n2ccc(C(=O)NCCN3CCC(C)CC3)n2)cc1	38.8
CCC(=O)N1CCN(c2ncnc3cc4c(cc23)OCCO4)CC1	41.6
CC(C)CN1C[C@@H]2C[C@H](C(=O)NC3CCC3)[C@H](C1)O2	31.5
Cc1nn(C)cc1C1CC(=O)Nc2c1cnn2C(C)C (centres undefined)	48.4
CC(C)(C)NC(=O)c1ccccc1NC(=O)c1ccncc1	30.1
c1cnnc(NCC2CN(Cc3ccon3)CCO2)c1 (centres undefined)	50.5
CCc1nc(CN(C(C)=O)C2CCN(CCc3ccncc3)C2)no1 (centres undefined)	66.7
CCn1cc(-n2cc3nc(N4CCN(C)CC4)[nH]cc-3c2=O)cn1	-5.53

SMILES	INHIBITION [%]
CN1CCN(Cc2cnn(-c3ccc(F)cc3)c2)[C@H]2CS(=O)(=O)C[C@H]21	69.8
COc1ccc(CN(C)C2CCN(S(C)(=O)=O)CC2)c2cccnc12	30.5
CN(C)S(=O)(=O)N1C[C@@H]2C[C@H](C(=O)Nc3ccccc3)[C@H](C1)O2	-22.5
C=C(C)CN(CC)C(=O)c1cc(F)ccc1N1CCN(C)CC1	19.8
CCc1nc(CN2CCN(C(C)c3nc(C4CC4)no3)CC2)no1 (centres undefined)	-23.9
Cc1cnc2[nH]c(C(F)(F)F)c(CN3CCCC(CO)C3)c2c1 (centres undefined)	50.8
O=C(NCC1CC1)C1CSCN1S(=O)(=O)c1ccccc1F (centres undefined)	26.6
c1ccc2c(CC3CN(Cc4nccs4)CCO3)cccc2c1 (centres undefined)	53.3
COCCNC(=O)c1cc(-c2ccc3c(c2)CCO3)n[nH]1	-18.9
Cc1cnc(N2CC[C@@H]3OC(COCC(=O)N(C)C)CC[C@@H]32)nc1 (some centres undefined)	14.1
Cc1nn(C)c(C)c1C1CCCN1C(=O)c1ccc2c(c1)OCCO2 (centres undefined)	-45.9
CN(Cc1cnn(C)c1)CC(O)c1ccc2c(c1)OCCCO2 (centres undefined)	18.8
Cc1cc(S(=O)(=O)N2CC[C@@H](O)C2)c(Cl)cc1F	-46.4
CCc1cc(N2CCC(Nc3ccc4nnc(C)n4n3)CC2)ncn1	46.4
COc1cccc(CNCC2(COc3cccnc3)C[C@@H](O)[C@@H](O)C2)c1 (some centres undefined)	46.4
COCCN1CCC(c2cncc(-c3ccccc3C)n2)CC1	46
CN(Cc1ccccc1)c1ncccc1CNC1CCCC1	20.4
CN(C)CCOCC1CN(CCN(C)C)Cc2ccnn2C1 (centres undefined)	-4.23
CC(C)CCN1CCNC(=O)C1CC(=O)NCCc1cc(O)ncn1 (centres undefined)	12.8
Cn1cc(C2CN(C(=O)Cc3coc(-c4ccccc4)n3)CCO2)cn1 (centres undefined)	53.9
COc1ccc(OCC2CCCN(Cc3ccncc3)C2)cc1 (centres undefined)	46.3
CC(C)c1nc2c(n1C)CCN(Cc1nc(-c3ccsc3)no1)C2	47.6
CNC(=O)C1CCCCN1C(=O)c1n[nH]c(=O)c2ccccc12 (centres undefined)	8.53

From ChEMBL document CHEMBL4513216, “Probing the Open Global Health Chemical Diversity Library for Multistage-Active Starting Points for Next-Generation Antimalarials” (ACS Infect Dis, 2020)
